Experimental data published in PubChem BioAssay (EPA / NIEHS).
Active and inactive are the calls of the source. The calls were made as follows: active = hit-call score of the fitted dose curve at least 0.9, where 1 is the maximum; inactive = score below 0.9.

Tests used:
[1] = APR_HepG2_P-H2AX_72hr: Apredica 72-hour HepG2 Assay for H2AX Phosphorylation (AID 2282916); conditions: imaging, actives raise or lower the signal;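 also: phospho-histone H2A.x immunostain intensity per cell marking DNA damage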
Summary of the method: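 Following 72 hr treatment with 0.39–200 uM compound, HepG2 cells were formaldehyde-fixed, permeabilized and stained for phospho-H2A.x; signal was measured by high-content imaging and fitted bidirectionally against DMSO controls.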

[2] = APR_HepG2_MitoMembPot_72hr: Apredica 72-hour HepG2 Assay for Mitochondrial Membrane Potential (AID 2282917); conditions: imaging, actives raise or lower the signal
Summary of the method: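 Membrane potential read by MitoTracker Red CMXRos (250 nM, 30 min, pre-fixation) fluorescence imaging of HepG2 after 72 hr exposure. Ten concentrations, 0.39–200 uM, duplicate wells, 0.5% DMSO; fitted in both directions against DMSO baseline.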

[3] = APR_HepG2_MitoticArrest_72hr: Apredica 72-hour HepG2 Assay for Mitotic Arrest (AID 2282918); conditions: high-content imaging, actives raise or lower the signal
Summary of the method: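 HepG2 cells treated 72 h at 0.39–200 uM, 0.5% DMSO final; formaldehyde-fixed, stained with Hoechst 33342 and phospho-histone H3 antibody, imaged by high-content fluorescence; bidirectional fit versus DMSO.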

[4] = APR_HepG2_MicrotubuleCSK_72hr: Apredica 72-hour HepG2 Assay for Microtubule CSK Stabilty (AID 2282919); conditions: HepG2 microtubule cytoskeleton, high-content imaging, actives raise or lower the signal
Summary of the method: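 Read-out is tubulin fluorescence intensity from high-content imaging of HepG2 cells, with nuclei identified by Hoechst 33342. Treatment lasts 72 h at 0.39–200 uM, and curves are fitted bidirectionally against the DMSO negative control.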

[5] = APR_HepG2_P-H2AX_24hr: Apredica 24-hour HepG2 Assay for H2AX Phosphorylation (AID 2282920); conditions: high-content imaging, actives raise or lower the signal
Summary of the method: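 HepG2 cells dosed 24 h at 0.39–200 uM (10 points, duplicate, 0.5% DMSO final). Formaldehyde-fixed and permeabilized, then immunostained for phospho-H2A.x with Hoechst. Fluorescence quantified by high-content imaging, fitted bidirectionally versus DMSO.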

[6] = APR_HepG2_StressKinase_72hr: Apredica 72-hour HepG2 Assay for Stress Kinase (AID 2282921); conditions: HepG2 stress kinase (phospho-c-Jun) imaging, actives raise or lower the signal
Summary of the method: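 Fluorescence intensity of Cy3-tagged anti-phospho-c-Jun antibody, quantified per cell from Hoechst-defined nuclei across six images per well, served as the read-out following 72 h exposure (0.39–200 uM, 0.5% v/v DMSO).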

[7] = APR_HepG2_StressKinase_24hr: Apredica 24-hour HepG2 Assay for Stress Kinase (AID 2282922); conditions: HepG2 stress kinase (phospho-c-Jun) imaging, actives raise or lower the signal
Summary of the method: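 HepG2, 24 hr dosing, 0.39–200 uM in duplicate, 0.5% DMSO; formaldehyde fix (3.7%), 0.5% Triton X-100; anti-phospho-c-Jun + Cy3 secondary, Hoechst counterstain; ArrayScan imaging; bidirectional curve fit vs DMSO baseline.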

[8] = APR_HepG2_p53Act_72hr: Apredica 72-hour HepG2 Assay for p53 Activation (AID 2282923); conditions: high-content imaging, actives raise or lower the signal;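 also: average cellular p53 protein immunofluorescence intensity in HepG2 cells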
Summary of the method: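 HepG2 monolayers receive test compounds in duplicate at ten concentrations (0.39 through 200 uM) for 72 hr. They are then formaldehyde-fixed, antibody-labelled for p53, Hoechst-stained and imaged, with activity fitted bidirectionally versus DMSO.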

[9] = APR_HepG2_MitoMass_72hr: Apredica 72-hour HepG2 Assay for Mitochondrial Mass (AID 2282924); conditions: high-content imaging, actives raise or lower the signal;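 also: MitoTracker Red CMXRos stain intensity per cell imaged as mitochondrial mass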
Summary of the method: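 HepG2, 72 hr cmpd, 10 conc 0.39–200 uM in dup, DMSO 0.5% v/v. MitoTracker Red CMXRos 250 nM 30 min pre-fix; formaldehyde 3.7% fix 30 min RT. HCS imaging, gain/loss fit vs DMSO.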

[10] = APR_HepG2_NuclearSize_72hr: Apredica 72-hour HepG2 Assay for Nuclear Size (AID 2282925); conditions: high-content imaging, actives raise or lower the signal
Summary of the method: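 HepG2; cpd 0.39–200 uM, 10 conc, duplicate; 72 h; DMSO 0.5% v/v; fix 3.7% formaldehyde 30 min RT; Triton permeabilization; Hoechst 2 ug/mL; HCS imaging 20x; nuclear diameter; gain/loss fit vs DMSO.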

[11] = ATG_CRE_CIS: Attagene CIS-FACTORIAL HepG2 Assay for human cAMP Responsive Element (CRE) binding protein 3 (AID 2282926); conditions: HepG2 CRE cis-reporter, Attagene multiplexed mRNA; actives raise or lower the signal
Summary of the method: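 HepG2 cells transiently transfected with cis-element-driven multiple reporter transcription units; CRE reporter mRNA measured 24 h after dosing by RT-PCR, 6-FAM labelling, HpaI digestion and capillary electrophoresis. Bidirectional fit versus DMSO baseline.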

[12] = molecular target: CCAAT/enhancer-binding protein beta (Homo sapiens) (UniProt P17676); assay: ATG_C_EBP_CIS: Attagene CIS-FACTORIAL HepG2 Assay for human CCAAT/Enhancer Binding Protein (C/EBP) beta (AID 2282927); conditions: HepG2 Attagene cis-factorial transcription factor reporter; actives raise or lower the signal
Chain of CCAAT/enhancer-binding protein beta (Homo sapiens) (P17676 whole entry, looked up): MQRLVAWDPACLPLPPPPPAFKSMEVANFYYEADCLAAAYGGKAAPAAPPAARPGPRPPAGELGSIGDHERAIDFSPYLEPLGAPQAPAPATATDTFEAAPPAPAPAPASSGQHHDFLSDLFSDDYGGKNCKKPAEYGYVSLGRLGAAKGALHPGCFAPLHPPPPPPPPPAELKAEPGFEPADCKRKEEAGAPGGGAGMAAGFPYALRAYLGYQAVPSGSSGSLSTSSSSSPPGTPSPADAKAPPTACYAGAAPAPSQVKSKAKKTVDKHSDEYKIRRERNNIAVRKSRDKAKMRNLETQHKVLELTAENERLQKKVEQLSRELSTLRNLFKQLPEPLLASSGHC
Summary of the method: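 Changes in reporter mRNA, rather than exogenous chimeric receptor activity, reflect native C/EBP signalling in transfected HepG2 cells dosed for 24 h; transcripts are detected by RT-PCR and capillary electrophoresis.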

[13] = ATG_CMV_CIS: Attagene CIS-FACTORIAL HepG2 Assay for human CMV (Internal Marker) (AID 2282928); conditions: HepG2 CMV promoter reporter, transcription factor profiling; actives raise or lower the signal;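 also: endpoint acts as a background internal control marker rather than a target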
Summary of the method: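 HepG2 cells transiently transfected with multiple cis-regulated reporter units; 24 h compound exposure. Reporter mRNA quantified by RT-PCR, 6-FAM primer-extension labeling, HpaI digestion and capillary electrophoresis; bidirectional fitting against DMSO baseline.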

[14] = ATG_DR4_LXR_CIS: Attagene CIS-FACTORIAL HepG2 Assay for human Liver X Receptor (LXR), DR4 submotif (AID 2282929); conditions: HepG2 Attagene DR4 cis-reporter, mRNA transcription; actives raise or lower the signal
Summary of the method: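 HepG2 cells were transiently transfected with multiple cis-regulated reporter units and dosed for 24 hours. The DR4 reporter mRNA was quantified by RT-PCR, 6-FAM labelling and capillary electrophoresis. Bidirectional fits used DMSO as baseline.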

[15] = molecular target: Aryl hydrocarbon receptor (Homo sapiens) (UniProt P35869); assay: ATG_Ahr_CIS: Attagene CIS-FACTORIAL HepG2 Assay for human Aryl Hydrocarbon Receptor (Ahr) (AID 2282930); conditions: HepG2 AhR cis-factorial reporter transcription; actives raise or lower the signal
Chain of Aryl hydrocarbon receptor (Homo sapiens) (P35869 whole entry, looked up): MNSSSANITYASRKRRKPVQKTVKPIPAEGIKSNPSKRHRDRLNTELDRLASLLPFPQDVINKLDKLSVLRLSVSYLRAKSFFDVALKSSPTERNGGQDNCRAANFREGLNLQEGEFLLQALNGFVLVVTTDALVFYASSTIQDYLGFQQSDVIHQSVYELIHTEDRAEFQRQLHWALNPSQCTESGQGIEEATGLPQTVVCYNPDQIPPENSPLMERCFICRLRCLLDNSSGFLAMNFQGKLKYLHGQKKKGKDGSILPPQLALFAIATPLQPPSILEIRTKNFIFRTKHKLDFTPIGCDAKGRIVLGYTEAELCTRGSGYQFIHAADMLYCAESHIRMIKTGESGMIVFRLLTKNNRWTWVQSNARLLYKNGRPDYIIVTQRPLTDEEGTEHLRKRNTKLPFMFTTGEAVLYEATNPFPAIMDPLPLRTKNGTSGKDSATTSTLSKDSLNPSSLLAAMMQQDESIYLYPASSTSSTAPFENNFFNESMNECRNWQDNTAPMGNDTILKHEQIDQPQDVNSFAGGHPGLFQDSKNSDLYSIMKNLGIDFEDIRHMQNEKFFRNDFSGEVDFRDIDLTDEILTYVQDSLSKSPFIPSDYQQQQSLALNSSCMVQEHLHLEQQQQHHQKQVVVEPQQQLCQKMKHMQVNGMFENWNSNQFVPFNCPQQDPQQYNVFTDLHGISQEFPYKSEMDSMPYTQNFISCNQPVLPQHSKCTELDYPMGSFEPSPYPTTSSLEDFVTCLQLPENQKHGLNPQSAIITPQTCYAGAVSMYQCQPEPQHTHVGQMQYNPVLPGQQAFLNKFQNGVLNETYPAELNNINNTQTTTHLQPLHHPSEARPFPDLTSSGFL
Summary of the method: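 HepG2, transient MRTU (cis) transfection, 24 h exposure. RNA → cDNA → PCR → 6-FAM primer extension → HpaI 2 h 37 C → CE. Fit: bidirectional, DMSO baseline.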

[16] = ATG_AP_1_CIS: Attagene CIS-FACTORIAL HepG2 Assay for human Activator Protein 1 (AP-1) (AID 2282931); conditions: HepG2 Attagene cis-factorial AP-1 reporter mRNA; actives raise or lower the signal
Summary of the method: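 HepG2 cells transiently transfected with cis-element-driven reporter transcription units, dosed for 24 hours. Reporter mRNA measured by RT-PCR, 6-FAM labelling, HpaI digestion and capillary electrophoresis. Bidirectional fitting against DMSO baseline.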

[17] = ATG_AP_2_CIS: Attagene CIS-FACTORIAL HepG2 Assay for human Activator Protein 2 (AP-2) (AID 2282932); conditions: HepG2 AP-2 cis-reporter, Attagene transcription factor profiling; actives raise or lower the signal
Summary of the method: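 Step one: transient transfection of HepG2 with reporter transcription units. Step two: 24 h chemical exposure. Step three: RNA extraction, RT-PCR, labelled fragment analysis by capillary electrophoresis; DMSO serves as baseline.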

[18] = ATG_BRE_CIS: Attagene CIS-FACTORIAL HepG2 Assay for human Bone Morphogenetic Protein (BMP) Response Element (BRE) (AID 2282933); conditions: HepG2 BMP response element reporter, Attagene transcription factor profiling; actives raise or lower the signal
Summary of the method: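 After a 24 h chemical treatment, transiently transfected HepG2 cells were lysed for RNA; reporter transcripts were quantified by fluorescent RT-PCR and capillary electrophoresis, normalised to DMSO.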

[19] = molecular target: Retinoic acid receptor alpha (Homo sapiens) (UniProt P10276); assay: ATG_DR5_RAR_CIS: Attagene CIS-FACTORIAL HepG2 Assay for human Retinoic Acid Receptor Alpha (RARE), DR5 submotif (AID 2282934); conditions: HepG2 Attagene cis-factorial RARE DR5 reporter, mRNA; actives raise or lower the signal
Chain of Retinoic acid receptor alpha (Homo sapiens) (P10276 whole entry, looked up): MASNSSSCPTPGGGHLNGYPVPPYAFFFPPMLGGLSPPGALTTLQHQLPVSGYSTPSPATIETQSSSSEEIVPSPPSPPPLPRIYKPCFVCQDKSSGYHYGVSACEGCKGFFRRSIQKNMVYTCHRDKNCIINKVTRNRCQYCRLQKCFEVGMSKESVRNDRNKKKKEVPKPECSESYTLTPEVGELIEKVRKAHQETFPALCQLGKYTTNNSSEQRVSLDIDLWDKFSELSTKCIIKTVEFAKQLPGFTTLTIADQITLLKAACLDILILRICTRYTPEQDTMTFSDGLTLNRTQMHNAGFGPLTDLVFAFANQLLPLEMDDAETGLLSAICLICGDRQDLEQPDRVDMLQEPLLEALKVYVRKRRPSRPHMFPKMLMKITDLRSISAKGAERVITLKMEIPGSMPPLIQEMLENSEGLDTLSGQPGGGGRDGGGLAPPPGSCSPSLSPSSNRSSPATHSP
Summary of the method: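 HepG2, transient cis-reporter transfection, 24 h exposure. mRNA readout: RT-PCR, FAM label, HpaI cut, capillary electrophoresis. DMSO baseline, gain/loss fitting.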

[20] = molecular target: Transcription factor E2F1 (Homo sapiens) (UniProt Q01094); assay: ATG_E2F_CIS: Attagene CIS-FACTORIAL HepG2 Assay for human E2F Transcription Factor 1 (AID 2282935); conditions: HepG2 Attagene cis-reporter, E2F reporter RNA transcripts; actives raise or lower the signal
Chain of Transcription factor E2F1 (Homo sapiens) (Q01094 whole entry, looked up): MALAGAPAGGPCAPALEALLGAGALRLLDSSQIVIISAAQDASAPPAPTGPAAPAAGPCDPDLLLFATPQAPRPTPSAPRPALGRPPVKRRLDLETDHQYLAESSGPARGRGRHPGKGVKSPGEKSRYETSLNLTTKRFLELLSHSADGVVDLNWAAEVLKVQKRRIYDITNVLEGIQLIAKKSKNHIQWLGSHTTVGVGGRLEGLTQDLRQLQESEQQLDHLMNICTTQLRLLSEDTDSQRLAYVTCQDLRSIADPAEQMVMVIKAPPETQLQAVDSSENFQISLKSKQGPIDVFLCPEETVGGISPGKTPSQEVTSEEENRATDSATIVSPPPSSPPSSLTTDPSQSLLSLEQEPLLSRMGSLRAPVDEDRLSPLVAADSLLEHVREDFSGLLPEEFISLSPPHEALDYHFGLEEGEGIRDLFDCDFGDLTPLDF
Summary of the method: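 Total RNA from 24 h-treated, reporter-transfected HepG2 cells undergoes DNase I treatment, oligo(dT) reverse transcription, PCR and 6-FAM primer extension before capillary electrophoresis.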

Measured: AC50

O=C(O)c1cccc(N(Cc2cccnc2)c2ccc(OC(F)F)c(OC(F)F)c2)c1
active: [1] 6.52 µM | [3] 4.04 µM | [5] 30.8 µM | [6] 15.4 µM | [8] 4.01 µM | [10] 17.4 µM
inactive: all other assays above

CCOC(=O)CC(CC(=O)OCC)(OC(C)=O)C(=O)OCC
inactive: all assays above

Cc1ccc(N)cc1O
active: [2] 1.02 µM | [15] 2.56 µM
inactive: all other assays above

O=C1CCC(N2C(=O)c3ccccc3C2=O)C(=O)N1 (stereo not given)
inactive: all assays above

Nc1ccc(Nc2ccccc2)cc1
active: [1] 29.9 µM | [3] 42.1 µM | [5] 17.9 µM | [8] 33.3 µM | [13] 36.7 µM
inactive: all other assays above

O=C(O)CC(O)C(=O)O (stereo not given)
inactive: all assays above

O=c1n(CC2CO2)c(=O)n(CC2CO2)c(=O)n1CC1CO1 (stereo not given)
active: [1] 15.2 µM | [3] 15.8 µM | [5] 17.8 µM | [7] 31.6 µM | [8] 5.06 µM | [9] 50 µM | [11] 44.5 µM | [12] 75.7 µM | [16] 4.4 µM
inactive: all other assays above

Cn1c(=O)c2c(ncn2C)n(C)c1=O
inactive: all assays above

O=C(NS(=O)(=O)/C=C/c1ccccc1)c1ccc(F)cc1Cl
inactive: all assays above

CCC(C)(C)C(=O)O[C@H]1C[C@@H](C)C=C2C=C[C@H](C)[C@H](CC[C@@H]3C[C@@H](O)CC(=O)O3)[C@H]21
active: [1] 58.8 µM | [3] 2.62 µM | [5] 73.8 µM | [6] 100 µM | [7] 115 µM | [8] 29.6 µM | [9] 0.559 µM
inactive: all other assays above

NC(=O)NO
active: [15] 100 µM
inactive: all other assays above

CCN(C(=O)c1cc(C)cc(OC[C@H](C)Nc2ccncc2)c1)C(C)C
active: [14] 67.5 µM
inactive: all other assays above

Nc1nc2ncc(CNc3ccc(C(=O)N[C@@H](CCC(=O)O)C(=O)O)cc3)nc2c(=O)[nH]1
inactive: all assays above
